From PubChem BioAssay
Rows were chosen to be rich in hits. Some 2.4% of all compounds tested hit in one or more screens of this group.
Pol iota inh: qHTS for Inhibitors of Polymerase Iota | Pol iota fluorescent replication assay, 10 min | Potency, µM (series often up to 115 µM), inactives show at the highest dose activity, negative = inhibition, actives largely listed as inhibitors | 390,000 tested, 1% active | AID 588590, 2011
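Fluorescent replication assay read twice, at 0 min and 10 min after adding 50 nM (final) substrate. Enzyme (10 nM) and compounds were first incubated 15 min at room temperature; enzyme-free buffer wells were negative controls.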
Pol beta inh: qHTS Assay for Inhibitors of DNA Polymerase Beta; Pol beta primer extension/strand displacement, fluorescence kinetic; Potency, µM (titrated, usually from 114 µM), without a hit: at the top dose activity change, negative = inhibition, usual class: inhibitors; 340,000 tested, 1.3% active; further: on the % scale 0 is the no-effect control and ±100 the full control effect
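Kinetic readout of DNA synthesis with strand displacement by Pol beta. Compound and 10 nM enzyme sit 15 min at room temperature; 50 nM substrate starts the reaction, read immediately and at 10 min.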
Pol eta inh-1: qHTS for Inhibitors of Polymerase Eta | DNA polymerase eta (Homo sapiens), Q9Y253 | recombinant Pol eta, fluorescent DNA replication assay | Potency, µM (doses to about 114 µM), for the others: at the top dose activity change, negative = inhibition, usual class: inhibitors | 390,000 tested, 1.2% active; further: on the % scale 0 is the no-effect control and ±100 the full control effect
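Fluorescent replication assay: 50 nM final substrate added after a 15 min room-temperature compound preincubation with 10 nM enzyme. Signal taken at 0 min and again at 10 min.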
WRN helicase inh: qHTS for Inhibitors of WRN Helicase | Bifunctional 3'-5' exonuclease/ATP-dependent helicase WRN (Homo sapiens), Q14191 | WRN helicase unwinding, fluorescent forked duplex, kinetic | Potency, µM (highest dose often 114 µM), without a hit: at the top dose activity change, negative = inhibition, most hits filed as inhibitors | 360,000 tested, 0.46% active; further: on the % scale 0 is the no-effect control and ±100 the full control effect; nearly all actives have a fitted effect of over 55% in size
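Enzyme (20 nM final) and test compound sit together 15 min at room temperature before substrate addition. Substrate is a single-forked duplex oligonucleotide (100 nM) labelled with fluorophore and quencher, with 2 mM ATP; helicase unwinding raises red fluorescence, read kinetically.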
Pol kappa inh-1: qHTS for Inhibitors of Polymerase Kappa | DNA polymerase kappa (Homo sapiens), Q9UBT6 | purified Pol kappa, fluorescent DNA synthesis assay, 10 min | Potency, µM (titrated, usually from 107 µM), inactives show top-dose activity, negative = inhibition, hits mostly inhibitors | 400,000 tested, 0.53% active; further: on the % scale 0 is the no-effect control and ±100 the full control effect
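Readout: fluorescence, taken kinetically at 0 and 10 min. Conditions: 10 nM Pol kappa, 15 min RT compound preincubation, 50 nM substrate final. Controls: enzyme-free buffer wells.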
FEN1 inhibitor: qHTS Assay for the Inhibitors of Human Flap endonuclease 1 (FEN1); Recombinant FEN1 flap cleavage, fluorescence, 15 min; Potency, µM (series often up to 114 µM), without a hit: top-dose activity change, negative = inhibition, actives largely listed as inhibitors; 390,000 tested, 0.35% active; further: on the % scale 0 is the no-effect control and ±100 the full control effect; nearly all actives have a fitted effect of over 65% in size
Target sequence (P39748 whole entry, looked up): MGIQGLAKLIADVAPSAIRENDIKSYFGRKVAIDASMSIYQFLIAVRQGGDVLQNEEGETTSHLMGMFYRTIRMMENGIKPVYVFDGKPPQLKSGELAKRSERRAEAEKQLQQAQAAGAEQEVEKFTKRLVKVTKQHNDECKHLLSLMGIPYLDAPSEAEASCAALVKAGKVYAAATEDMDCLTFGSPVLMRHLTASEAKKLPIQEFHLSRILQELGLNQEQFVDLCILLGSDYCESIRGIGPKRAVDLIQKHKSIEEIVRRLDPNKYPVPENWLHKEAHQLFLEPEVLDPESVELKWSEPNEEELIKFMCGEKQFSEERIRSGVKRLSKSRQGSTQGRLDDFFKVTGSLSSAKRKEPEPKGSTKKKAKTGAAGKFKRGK
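Concentration–response screening of FEN1 (10 nM): 15 min compound preincubation at room temperature, reaction started with 50 nM substrate and read at 0 and 15 min. Corrected, normalized data were fitted by a four-parameter Hill equation.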
TbPGK inh: qHTS for inhibitors of Phosphogylcerate Kinase: Hit Validation Screen; shares compounds with Pol kappa inh-1; TbPGK coupled GAPDH assay, Kinase-Glo luminescence; Potency, µM (titrated, usually from 57.5 µM), without a hit: at the top dose activity change, negative = inhibition, most hits filed as inhibitors; 500 tested, 79% active; AID 686980, 2013; further: on the % scale 0 is the no-effect control and ±100 the full control effect; nearly all actives have a fitted effect of over 65% in size
POLI cherry-pick: qHTS for Inhibitors of Polymerase Iota: Confirmatory Assay for Cherry-picked Compounds | 1,500 tested, 77% active | shares compounds with Pol kappa inh-1 | Potency, µM, actives largely listed as inhibitors | Pol iota primer extension, TAMRA/BHQ fluorescence | AID 720496, 2013
Pol kappa inh-2: qHTS for Inhibitors of Polymerase Kappa: Confirmatory Assay for Cherry-picked Compounds; shares compounds with Pol eta inh-1; purified Pol-kappa, fluorescent strand-displacement substrate; Potency, µM, actives largely listed as inhibitors; 920 tested, 76% active; AID 720501, 2013
Pol eta inh-2: qHTS for Inhibitors of Polymerase Eta: Confirmatory Assay for Cherry-picked Compounds; 2,600 tested, 64% active; shares compounds with Pol eta inh-1; Pol eta primer extension, TAMRA/BHQ fluorescence, 10 min; Potency, µM, actives largely listed as inhibitors
* hit, by the source's call; ? = inconclusive; . = not tested or not shown; [ ] = another dose, or the depositor's remark. The call rests on the fitted dose curve; in most records, active means well fitted curve in the direction sought with a large enough effect; inconclusive means small, poorly fitted or top-dose-only effect, or another doubt; inactive means no such curve, though single readings can be large; an effect the other way counts as inactive or inconclusive. Potency means the concentration at half of the fitted maximal effect.

SMILES | Pol iota inh | Pol beta inh | Pol eta inh-1 | WRN helicase inh | Pol kappa inh-1 | FEN1 inhibitor | POLI cherry-pick | Pol kappa inh-2 | Pol eta inh-2 | others
O=C1ON=C(c2ccccc2)/C1=C/c1ccc(-c2ccccc2[N+](=O)[O-])o1 | ? | -27% | 22µM* | ? | -24% | -3% | ? | . | 48*
O=C(NCCCN1CCOCC1)c1cccc(S(=O)(=O)NCc2ccccc2)c1 | 45% | . | -14% | 6% | -16% | 6% | . | . | .
Cc1cc(Cl)ccc1NC(=O)Cn1nc(C)c2c(C)n(-c3ccccc3)nc2c1=O | 50µM* | 40µM* | . | . | ? | -1% | 75* | 47* | ?
COc1cc(/C=N/NC(N)=O)ccc1OCC(=O)Nc1ccc(C)c(C)c1 | 32µM* | ? | 28µM* | ? | 89µM* | ? | 42* | . | 76*
CCOC(=O)c1ccc(Nc2ncccc2[N+](=O)[O-])cc1 | 64% | 15% | -4% | 0% | 0% | -3% | . | . | .
CN1N/C(=C\c2ccccc2)N=C2C(=O)N(C)C(=O)N=C21 | -98% | . | . | . | ? | ? | 2.7* | . | 5.4*
CN(C(=O)c1cccc(NC(=O)Cc2ccc(NC(=O)C3CCN(C(=O)C4CCC4)CC3)cc2)c1)C1CCCC1 | ? | . | -7% | -5% | -11% | -13% | . | . | .
O=S(=O)(c1ccc(Br)cc1)c1nnn2c1nc(NCCc1ccccc1)c1sccc12 | 30% | -13% | -14% | . | -7% | 17% | . | . | .
Cc1ccc(N2C(=O)[C@@H]3[C@H](C2=O)C2c4ccccc4C=CN2[C@@H]3C(=O)c2ccco2)cc1 (some centres undefined) | ? | 6% | ? | -23% | -23% | -6% | . | . | .
O=[N+]([O-])c1ccc(C=NNC(=S)NN=Cc2ccc([N+](=O)[O-])cc2)cc1 | 14µM* | . | ? | 56µM* | 25µM* | ? | 19* | 17* | 43*
COc1ccc2[nH]c(=O)cc(C(=O)O)c2c1 | ? | 18µM* | 14µM* | -17%[11.6 µM] | ? | -11% | ? | 11* | 27*
COCCOC(=O)c1[nH]c2c(c1C)C(=O)CC(c1ccco1)C2 (centres undefined) | -79% | 11µM* | 13µM* | ? | 22µM* | ? | 42* | . | 38*
Cc1cc(C)cc(NS(=O)(=O)c2ccc3[nH]cc(C(=O)N(C)Cc4ccccc4)c(=O)c3c2)c1 | ? | -23% | -8% | . | -7% | -20% | . | . | .
N#Cc1ccccc1S(=O)(=O)N1CCN(C(=O)c2cc3c(s2)CCC3)CC1 | ? | . | 20µM* | -13%[11.6 µM] | ? | -8% | ? | ? | ?
COc1cccc(NC(=O)CN(C)CC(=O)NCc2ccco2)c1 | 13% | . | -4% | 5% | -2% | -13% | . | . | .
O=c1[nH]c(CSc2nc3ccccc3s2)nc2ccccc12 | 20% | -11% | -4% | -3% | 0% | 13% | . | . | .
Cc1cccc(C)c1-n1cccc1/C=C1\SC(=S)N(c2cccc(C(=O)O)c2)C1=O | ? | 40µM* | ? | ? | -16% | ? | ? | 60* | ?
O=C(O)C1=CCC=CC1C(=O)O (centres undefined) | . | . | 5µM* | ? | . | . | 21* | . | 15* | TbPGK inh=3.3µM*
CCN(CC)c1nc(N)c2c(N)nc3c(c2c1C#N)CC(c1ccccc1)O3 (centres undefined) | ? | 9% | -13% | -12% | -4% | -24% | . | . | .
COC(=O)c1ccc(COc2ccc(/C=N/Nc3cccc(C(=O)O)c3)cc2)cc1 | 32µM* | -30% | 18µM* | -6%[11.6 µM] | ? | -12% | 60* | . | 27*
CCc1ccccc1NC(=O)CSc1ccsc1[N+](=O)[O-] | 18µM* | 25µM* | 32µM* | ? | ? | -10% | ? | . | 60*
CN(C)c1ccc(C=C2C(=O)OC(C)(C)OC2=O)cc1 | 50% | -4% | -2% | -11% | 0% | 10% | . | . | .
COc1ccc(C(C)(C)C)cc1NC(=S)NCCN1CCOCC1 | 10% | 0%[57.1 µM] | -10% | -6% | -4% | -4% | . | . | .
COc1cc(-c2ccc(Nc3ccccc3C(=O)O)c(OC)c2)ccc1Nc1ccccc1C(=O)O | 7.9µM* | ? | 10µM* | 32µM* | 32µM* | ? | 67* | 19* | 30*
C#CCOCCOCCOCCNc1nc(N2CCN(C(=O)[C@H](CCC(=O)O)n3cc(C(N)[C@H](C)CC)nn3)CC2)nc(N2CCN(C(=O)[C@H](Cc3cc4ccccc4[nH]3)n3cc(C(N)[C@H](C)CC)nn3)CC2)n1 (some centres undefined) | . | 4% | . | . | . | . | . | . | .
COc1cc2cc(Oc3ccc4ccc(=O)oc4c3)c(=O)oc2cc1OC1OC(COC(=O)CC(C)(O)CC(=O)O)C(O)C(O)C1O (centres undefined) | 50µM* | ? | 35µM* | -15%[11.6 µM] | ? | -23% | 67* | . | 48*
O=C(N/N=C/c1ccc(F)cc1)c1cc(-c2ccccn2)nc2ccccc12 | 16% | . | -15% | 7% | -2% | 5% | . | . | .
O=C(O)CCCN1C(=O)/C(=C/c2ccc(-c3nc4ccccc4s3)o2)SC1=S | ? | 13µM* | 3.2µM* | ? | 50µM* | -20% | . | . | . | TbPGK inh=?
COC(=O)N/N=C(\C)c1cccc(C(F)(F)F)c1 | 36% | 28% | -20% | -7% | 2% | 1% | . | . | .
